High-throughput results from PubChem.
Most compounds without a hit are left out; they make up all but 2.9% or so of the library.
B2AR ag = human beta-2 adrenergic receptor agonism by FAP. Am2.2-beta2AR cells, FAP receptor internalization, flow cytometry. response, % (test concentration not listed). AID 504454. 0.43% of 340,000 active. P07550;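 active means response above a set limit, near 3 SD of response in nonfluorescent compounds, cut at about 42% in these data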
MEKK2 WT-MEK5 = raises or lowers MEK5 binding to wildtype human MEKK2 PB1 domain | bead flow cytometry, Alexa488-MEK5 binding to MEKK2 WT; actives lie on both sides | binding response (% of control), % at 10 µM | 1.1% of 290,000 active | AID 1531; in the data active means binding response below about 67% or above about 130%
MEKK3 PB1 HTS = modulators (inhibitors or enhancers) of MEK5 binding to human MEKK3 PB1 domain | binding response (% of control), % at 10 µM | 1.4% of 290,000 active | bead-based flow cytometry, Alexa488-MEK5 binding to MEKK3; actives lie on both sides; 0 = blocked by unlabeled MEK5, 100 = vehicle | AID 1529;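 active means binding response more than 3 SD above or below the average of its plate-row segment, actives on both sides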;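 further: Alexa488 bead fluorescence after subtracting the streptavidin-only scavenger bead signal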
MEKK2 mut-MEK5 = signal of MEK5 binding to mutant human MEKK2 PB1 domain; bead flow cytometry, Alexa488-MEK5 binding to MEKK2 mutant; percent response, % at 10 µM; 0.35% of 290,000 active; in the data active means percent response above about 24%, passing the limit was not always enough
GRK2 aptamer HTS = blocks RNA aptamer binding to human GRK2 | P25098 | bead flow cytometry, FAM-aptamer displacement from GRK2 | inhibition of aptamer binding, % at 10 µM | 0.59% of 330,000 active | AID 488847;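 active means inhibition of aptamer binding above 40%, roughly 3 SD of noise, on plates passing a quality check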;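 further: median bead fluorescence of bound FAM aptamer so fluorescent compounds give negative values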
Target sequence (P25098 whole entry, looked up): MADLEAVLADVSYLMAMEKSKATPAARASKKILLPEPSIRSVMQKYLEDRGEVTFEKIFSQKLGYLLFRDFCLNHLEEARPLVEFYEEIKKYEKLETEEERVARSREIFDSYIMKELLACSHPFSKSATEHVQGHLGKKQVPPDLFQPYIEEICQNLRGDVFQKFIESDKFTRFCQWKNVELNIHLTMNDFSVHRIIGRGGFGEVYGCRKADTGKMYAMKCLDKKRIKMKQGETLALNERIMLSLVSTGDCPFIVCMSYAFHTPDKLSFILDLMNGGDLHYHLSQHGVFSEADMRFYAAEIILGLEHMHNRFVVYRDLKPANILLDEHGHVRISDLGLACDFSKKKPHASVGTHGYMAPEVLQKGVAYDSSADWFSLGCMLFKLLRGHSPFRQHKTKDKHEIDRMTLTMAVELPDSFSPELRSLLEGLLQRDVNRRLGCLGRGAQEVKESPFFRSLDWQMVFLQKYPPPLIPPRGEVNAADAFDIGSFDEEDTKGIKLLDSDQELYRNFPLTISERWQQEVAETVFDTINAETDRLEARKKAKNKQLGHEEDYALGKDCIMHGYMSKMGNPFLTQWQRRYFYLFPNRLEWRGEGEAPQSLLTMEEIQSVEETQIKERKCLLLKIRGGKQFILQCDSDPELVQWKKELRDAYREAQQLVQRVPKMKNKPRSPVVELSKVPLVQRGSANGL
MEKK2wt confirm = raises or lowers MEK5 binding to wildtype human MEKK2, retest | shares compounds with MEKK3 PB1 HTS | binding response (% of control), % at 10 µM | bead flow cytometry, Alexa488-MEK5 binding to MEKK2 WT; actives lie on both sides | 2.4% of 5,900 active; in the data active means binding response below about 16% or above about 210%; inactive means in between
MEKK2mut confirm = signal of MEK5 binding to mutant human MEKK2, retest; shares compounds with MEKK3 PB1 HTS; bead flow cytometry, Alexa488-MEK5 binding to MEKK2 mutant; percent response, % at 10 µM; 2% of 5,900 active; in the data active means percent response mostly above about 71%, no sharp cut-off; inactive means mostly below about 38%;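 further: higher means compound restores mutant binding toward wildtype level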
MEKK3 confirm = confirmation of inhibitors of MEK5 binding to human MEKK3; AID 1894; binding response (% of control), % at 10 µM; shares compounds with MEKK3 PB1 HTS; 1.8% of 5,900 active; bead flow cytometry, Alexa488-MEK5 binding to MEKK3; active compounds read low;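 active means binding response below 72% of control, or above a set upper limit, though filed actives all read lower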;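 further: 100% = DMSO only wells and 0% = binding blocked by excess unlabeled MEK5; lower values mean stronger disruption of MEK5 binding to MEKK3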
Numbers without * were called inactive; · = no result shown; + = active, no number; ! = not active in a repeat; [ ] = another dose, or the depositor's remark.

SMILES	B2AR ag	MEKK2 WT-MEK5	MEKK3 PB1 HTS	MEKK2 mut-MEK5	GRK2 aptamer HTS	MEKK2wt confirm	MEKK2mut confirm	MEKK3 confirm
CCn1c(SCC(=O)NC2CCCCC2)nc2ccccc2c1=O	-4	105	102	9	0	·	·	·
C=CCOc1ccc(-c2n[nH]c(=S)o2)cc1	2	112	131*	0	0	94	-2	98
CC(=O)c1ccc(N2C(=NC(=O)CCC3CCCC3)SC3CS(=O)(=O)CC32)cc1 (configuration not stated)	-4	96	99	-1	1	·	·	·
COc1ccc(CN2CCSc3sccc3C2=O)cc1	6	105	100	3	3	·	·	·
O=S(=O)(NCCN1CCCC1)c1ccc(Br)cc1	3	103	102	13	0	·	·	·
Cc1nc2ccccn2c1C(=O)Nc1ccc2c(c1)OCCO2	-8	112	132*	7	5	105	4	105
COc1ccc(C2C3=C(CC(C)(C)CC3=O)Nc3c2c(=O)n(C)c(=O)n3C)cc1OC (configuration not stated)	-2	119	128*	1	2	108	1	104
CC(C)(C)C(=O)Nc1ccc2oc(-c3cc(F)c(F)cc3Cl)nc2c1	9	1.0*[inhibitor]	1.0*[inhibitor]	-19	1	103	-2	100
Cc1cc(C2=NNC(=NCCc3ccccc3)SC2)c(C)n1CC1CCCO1 (configuration not stated)	-10	150*	105	24	0	135	27	100
CCCC[C@@H]1CNC(=S)N1CCCC	2	98	104	1	2	·	·	·
Cn1c(Cn2cnc([N+](=O)[O-])n2)nnc1SCC(=O)Nc1ccccc1	-2	110	144*	1	0	106	0	105
Cn1c(CC(=O)Nc2ccccc2)c(Sc2ccccc2)c2ccccc21	-4	121	139*	2	0	108	-6	104
Cc1ccccc1Cc1c(C)nc2nc(SCC(=O)NCc3ccco3)nn2c1C	-5	118	116	4	2	·	·	·
COc1ccc(NC(=O)c2nnn(CC(=O)Nc3ccc4c(c3)OCO4)c2N)c(OC)c1	3	102	101	0	9	·	·	·
C1CCC(C23CC4CC(CC(C4)C2)C3)NC1 (configuration not stated)	7	100	123*	7	2	101	-1	102
O=C(C1=C[C@@H](c2coc3ccccc3c2=O)C[C@@H](OCc2ccc(CO)cc2)O1)N1CCOCC1	-18	101	82*[inhibitor]	1	·	97	-3	98
CC(C)N(C(=O)COC(=O)c1ccc(Cl)s1)c1ccccc1	-3	·	·	·	0	·	·	·
CCOc1ccccc1NC(=O)NCc1cccnc1	-7	49	43*[inhibitor]	-16	2	96	-5	99
Cc1ccc(NC(=O)CSc2n[nH]c(C)c2[N+](=O)[O-])cc1C	3	104	131*	0	3	100	2	100
O=C(c1cc(COc2c(F)cccc2F)on1)N1CCC(c2ccccc2Cl)C1 (configuration not stated)	-11	51	49*[inhibitor]	-35	0	96	-5	100
COCCSc1nnc(NS(=O)(=O)c2ccc(F)cc2)s1	-1	119	136*	0	3	105	19	106
O=C(Cn1cc(SCc2cccc(Cl)c2)c2ccccc21)N1CCOCC1	-1	111	140*	1	1	101	-17	98
Cc1ccc(/C=N/NC(=O)c2cccc([N+](=O)[O-])c2)o1	-7	105	133*	4	2	115	10	104
C#CCOCCOCCOCCNc1nc(N2CCOCC2)nc(N2CCN(C(=O)[C@H](Cc3cc4ccccc4[nH]3)n3cc([C@@H](N)CC(C)C)nn3)CC2)n1	3	136	107	25	·	·	·	·
C#CCOCCOCCOCCNc1nc(N2CCN(C(=O)C([C@@H](C)CC)n3cc(C(N)COC(=O)C(F)(F)F)nn3)CC2)nc(N2CCN(C(=O)[C@H](Cc3cc4ccccc4[nH]3)n3cc(C(N)CO)nn3)CC2)n1 (some centres not stated)	·	143*	101	11	0	189	58	108
SMILES	B2AR ag	MEKK2 WT-MEK5	MEKK3 PB1 HTS	MEKK2 mut-MEK5	GRK2 aptamer HTS	MEKK2wt confirm	MEKK2mut confirm	MEKK3 confirm
N=C(CC1CC(=O)NC(=O)C1)C1=C(O)CCCC1=O	-1	131	108	10	8	·	·	·
Cc1ccc2nc(CSc3nnc(-c4ccco4)o3)cc(=O)n2c1	-1	91	71*[inhibitor]	-3	0	105	-1	107
CCOC(=O)c1cc(C#N)c(SC(C)C(=O)NC2CCCCC2)nc1C (configuration not stated)	7	·	·	·	5	·	·	·
NS(=O)(=O)c1ccc(CCNCc2cc(Cl)ccc2OCc2ccccc2)cc1	8	144*	108	6	0	135	20	106
CC(=O)O[C@]1(C(C)=O)CC[C@H]2[C@@H]3C=CC4=CC(=O)C=C[C@]4(C)[C@H]3CC[C@@]21C	-1	107	108	4	2	·	·	·
CC1(OC(=O)C2CCCC2)C(=O)C=C2C=C(c3ccsc3)N(C3CCCCC3)C=C2C1=O (configuration not stated)	-7	92	80*[inhibitor]	-7	6	90	-7	94
CCOc1ncccc1C(=O)NCC(c1ccco1)N1CCCCC1 (configuration not stated)	-1	·	·	·	0	·	·	·
c1ccc(NCc2ccccn2)cc1	3	130	138*	6	0	94	-7	96
CCOc1ccc(N2CC(C(=O)Nc3nnc(Cc4ccccc4)s3)CC2=O)cc1 (configuration not stated)	5	97	98	-1	0	·	·	·
OCc1cc(C(O)CNCCCCCCOCCCCc2ccccc2)ccc1O (configuration not stated)	·	144*!	112	9	0	120	2	103
O=C(Nc1cccc([N+](=O)[O-])c1)c1ccncc1	-2	101	141*	-1	8	98	-5	100
CCOC(=O)[C@@H]1[C@H]2COc3ccccc3[C@H]2N2C(=O)N(c3ccc(C(F)(F)F)cc3)C(=O)[C@]12C	-1	93	100	-4	0	·	·	·
COCCN(C(=O)c1ccccc1)c1nc(-c2ccc(OC)cc2)cs1	-1	104	101	3	1	·	·	·
CC(=O)OCC1OC(OC2C[C@]3(C)C(CC(O)C4C([C@](C)(CCC=C(C)C)OC5OC(CO)C(O)C(O)C5O)CC[C@]43C)[C@@]3(C)CCC(O)C(C)(C)C23)C(O[C@@H]2OC(C)C(O)C(O)C2O)C(O)C1O (some centres not stated)	2	·	·	·	11	·	·	·
CCOC(=O)c1cccc(-n2c(-c3ccc(OC)cc3)nc3nc4ccccc4nc32)c1	·	94	134*	0	·	90	-4	100
